About 7,900 targets were measured; listed, in parts, are those with a hit and a random draw of the rest. About 0.6% of all pairs of compound and target were hits. Values without a mark were called inactive.
Columns and labels:
Test in all cases: log2 fold change, soluble protein after heating vs DMSO (PISA); higher = thermal stabilisation; K562 cells, 10 uM, 30 min; active = over 0.2 and 3.5 SD of the protein, either way, in both replicates (recomputed)
[1] = compound: C1=CC=C(C=C1)[C@H](COC2=CC3=C(C=C2)NC(=O)N3)NC(=O)C4=CC=CN(C4=O)CC5=CC(=C(C=C5)F)F
Procedure, shortened: (§1)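 Aliquots of K562 cells (2×10^6 cells/mL) treated with 10 μM compound for 30 min were heated for 3 min over 48°C-58°C. After pooling and extraction in PBS with 0.5% NP-40 at 4°C, soluble protein from a 21,000xg, 90 min spin was quantified by TMTpro 16plex LC-MS/MS with channel sums equalised. Thermal stability is expressed against control samples, from duplicates, as a log2 fold change.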

[2] = compound: CC1=C(SC2=C1C(=N[C@H](C3=NN=C(N32)C)CC(=O)N)C4=CC=C(C=C4)Cl)C
Procedure, shortened: as §1

[3] = compound: CC1=C2C(=CC=C1)N=C(N(C2=O)C3=CC=CC=C3C)CN4C=NC5=C(N=CN=C54)N
Procedure, shortened: as §1

[4] = compound: Cc1sc2c(c1C)C(c1ccc(Cl)cc1)=N[C@@H](CC(=O)OC(C)(C)C)c1nnc(C)n1-2
Procedure, shortened: as §1

[5] = compound: c1ccc([C@@H]2C[C@H]2NC2CCNCC2)cc1
Procedure, shortened: as §1

Sequence of UniProt O00193 (O00193 whole entry, looked up): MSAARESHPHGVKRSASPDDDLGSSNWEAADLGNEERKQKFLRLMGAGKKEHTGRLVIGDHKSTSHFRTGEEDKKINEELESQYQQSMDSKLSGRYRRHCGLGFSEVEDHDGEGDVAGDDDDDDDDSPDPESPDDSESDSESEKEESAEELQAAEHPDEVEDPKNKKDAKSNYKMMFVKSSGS
Sequence of UniProt Q01082 (Q01082 whole entry, looked up): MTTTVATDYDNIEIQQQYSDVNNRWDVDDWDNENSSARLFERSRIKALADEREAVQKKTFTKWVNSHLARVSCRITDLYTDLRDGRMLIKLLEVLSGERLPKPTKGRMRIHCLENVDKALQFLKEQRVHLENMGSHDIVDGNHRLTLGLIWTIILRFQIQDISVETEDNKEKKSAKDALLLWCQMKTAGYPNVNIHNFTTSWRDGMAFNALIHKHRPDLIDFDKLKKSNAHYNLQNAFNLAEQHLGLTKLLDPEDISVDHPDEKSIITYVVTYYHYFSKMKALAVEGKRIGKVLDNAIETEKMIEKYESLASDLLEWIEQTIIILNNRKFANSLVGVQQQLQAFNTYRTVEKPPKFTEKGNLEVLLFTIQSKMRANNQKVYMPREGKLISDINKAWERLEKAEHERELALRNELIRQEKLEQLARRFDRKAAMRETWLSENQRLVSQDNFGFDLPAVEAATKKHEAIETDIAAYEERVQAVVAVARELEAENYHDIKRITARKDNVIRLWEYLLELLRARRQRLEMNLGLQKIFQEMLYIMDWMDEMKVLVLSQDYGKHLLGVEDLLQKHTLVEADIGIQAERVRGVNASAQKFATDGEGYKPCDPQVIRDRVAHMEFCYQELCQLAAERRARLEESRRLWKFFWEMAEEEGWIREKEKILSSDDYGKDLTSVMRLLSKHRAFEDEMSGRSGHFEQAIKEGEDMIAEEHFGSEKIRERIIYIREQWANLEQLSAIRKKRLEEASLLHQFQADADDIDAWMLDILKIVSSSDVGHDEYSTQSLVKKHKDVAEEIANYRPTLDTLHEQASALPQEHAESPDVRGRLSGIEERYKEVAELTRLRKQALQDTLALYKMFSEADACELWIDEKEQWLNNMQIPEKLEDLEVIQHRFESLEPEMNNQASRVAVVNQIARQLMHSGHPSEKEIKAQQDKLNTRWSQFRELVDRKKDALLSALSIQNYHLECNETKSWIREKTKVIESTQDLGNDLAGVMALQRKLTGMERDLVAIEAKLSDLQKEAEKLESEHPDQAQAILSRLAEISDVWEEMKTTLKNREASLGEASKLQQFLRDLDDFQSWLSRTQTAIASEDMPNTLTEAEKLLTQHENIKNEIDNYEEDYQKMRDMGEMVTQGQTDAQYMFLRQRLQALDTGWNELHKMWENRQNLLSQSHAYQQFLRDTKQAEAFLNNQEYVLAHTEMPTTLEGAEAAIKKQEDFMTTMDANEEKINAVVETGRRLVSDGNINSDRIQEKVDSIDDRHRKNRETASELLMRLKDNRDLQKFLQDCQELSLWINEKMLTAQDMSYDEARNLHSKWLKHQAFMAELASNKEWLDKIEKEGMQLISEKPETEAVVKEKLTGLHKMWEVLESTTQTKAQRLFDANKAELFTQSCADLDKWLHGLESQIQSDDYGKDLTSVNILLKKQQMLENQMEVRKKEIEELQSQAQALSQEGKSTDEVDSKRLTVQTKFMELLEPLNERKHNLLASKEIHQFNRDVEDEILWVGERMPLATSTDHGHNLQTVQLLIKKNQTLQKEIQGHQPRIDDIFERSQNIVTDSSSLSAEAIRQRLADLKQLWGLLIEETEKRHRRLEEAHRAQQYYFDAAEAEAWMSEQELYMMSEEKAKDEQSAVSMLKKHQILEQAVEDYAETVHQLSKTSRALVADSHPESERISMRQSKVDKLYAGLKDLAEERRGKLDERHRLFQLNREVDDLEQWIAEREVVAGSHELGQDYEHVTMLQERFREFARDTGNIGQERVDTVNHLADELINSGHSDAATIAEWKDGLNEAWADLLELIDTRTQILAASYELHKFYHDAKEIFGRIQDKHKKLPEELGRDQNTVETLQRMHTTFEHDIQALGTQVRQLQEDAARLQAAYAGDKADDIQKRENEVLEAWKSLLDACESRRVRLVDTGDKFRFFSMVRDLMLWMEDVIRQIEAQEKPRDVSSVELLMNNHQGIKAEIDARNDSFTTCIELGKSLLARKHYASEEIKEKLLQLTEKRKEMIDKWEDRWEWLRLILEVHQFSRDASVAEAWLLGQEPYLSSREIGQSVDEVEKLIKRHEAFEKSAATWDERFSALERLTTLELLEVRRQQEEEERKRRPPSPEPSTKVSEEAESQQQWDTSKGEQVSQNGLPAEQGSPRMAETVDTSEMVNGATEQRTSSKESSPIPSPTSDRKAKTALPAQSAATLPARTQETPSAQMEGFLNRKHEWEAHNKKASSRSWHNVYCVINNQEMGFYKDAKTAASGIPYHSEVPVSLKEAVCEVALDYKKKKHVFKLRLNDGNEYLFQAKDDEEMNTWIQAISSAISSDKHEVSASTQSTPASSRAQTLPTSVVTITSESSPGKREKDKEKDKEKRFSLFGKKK
Sequence of UniProt O14975 (O14975 whole entry, looked up): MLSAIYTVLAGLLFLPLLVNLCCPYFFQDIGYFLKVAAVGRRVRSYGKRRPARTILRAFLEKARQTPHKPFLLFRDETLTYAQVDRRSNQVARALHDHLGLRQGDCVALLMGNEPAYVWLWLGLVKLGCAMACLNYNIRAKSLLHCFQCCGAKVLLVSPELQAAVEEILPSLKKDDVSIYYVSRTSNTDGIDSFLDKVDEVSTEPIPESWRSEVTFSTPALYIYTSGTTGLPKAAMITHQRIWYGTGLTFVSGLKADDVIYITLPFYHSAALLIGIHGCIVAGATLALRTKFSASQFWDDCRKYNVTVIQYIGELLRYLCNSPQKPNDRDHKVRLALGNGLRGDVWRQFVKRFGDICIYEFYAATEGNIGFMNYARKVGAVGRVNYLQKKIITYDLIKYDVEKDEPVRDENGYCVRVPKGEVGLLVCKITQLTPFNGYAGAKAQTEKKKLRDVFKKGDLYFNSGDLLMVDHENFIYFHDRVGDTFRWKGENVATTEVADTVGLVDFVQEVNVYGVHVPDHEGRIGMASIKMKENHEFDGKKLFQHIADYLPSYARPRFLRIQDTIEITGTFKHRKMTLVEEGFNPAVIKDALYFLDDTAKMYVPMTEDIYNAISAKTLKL
Sequence of UniProt Q6PCB7 (Q6PCB7 whole entry, looked up): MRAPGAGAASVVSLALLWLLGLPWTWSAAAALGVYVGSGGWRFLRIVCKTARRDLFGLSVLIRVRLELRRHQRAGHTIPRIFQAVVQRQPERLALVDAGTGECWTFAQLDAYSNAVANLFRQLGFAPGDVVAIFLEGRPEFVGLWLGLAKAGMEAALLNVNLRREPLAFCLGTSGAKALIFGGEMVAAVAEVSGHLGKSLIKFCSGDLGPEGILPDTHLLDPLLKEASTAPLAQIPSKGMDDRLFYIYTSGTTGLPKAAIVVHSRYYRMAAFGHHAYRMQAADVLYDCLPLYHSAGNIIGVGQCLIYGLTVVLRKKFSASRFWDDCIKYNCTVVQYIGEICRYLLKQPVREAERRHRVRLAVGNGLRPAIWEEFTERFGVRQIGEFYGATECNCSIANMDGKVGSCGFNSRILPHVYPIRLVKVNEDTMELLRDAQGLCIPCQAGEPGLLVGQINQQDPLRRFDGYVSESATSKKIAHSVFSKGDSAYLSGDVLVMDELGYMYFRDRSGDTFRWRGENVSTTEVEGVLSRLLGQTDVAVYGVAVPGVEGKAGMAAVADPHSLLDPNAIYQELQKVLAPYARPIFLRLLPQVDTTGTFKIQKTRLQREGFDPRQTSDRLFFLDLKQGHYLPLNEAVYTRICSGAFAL
Sequence of UniProt Q9Y5X3 (Q9Y5X3 whole entry, looked up): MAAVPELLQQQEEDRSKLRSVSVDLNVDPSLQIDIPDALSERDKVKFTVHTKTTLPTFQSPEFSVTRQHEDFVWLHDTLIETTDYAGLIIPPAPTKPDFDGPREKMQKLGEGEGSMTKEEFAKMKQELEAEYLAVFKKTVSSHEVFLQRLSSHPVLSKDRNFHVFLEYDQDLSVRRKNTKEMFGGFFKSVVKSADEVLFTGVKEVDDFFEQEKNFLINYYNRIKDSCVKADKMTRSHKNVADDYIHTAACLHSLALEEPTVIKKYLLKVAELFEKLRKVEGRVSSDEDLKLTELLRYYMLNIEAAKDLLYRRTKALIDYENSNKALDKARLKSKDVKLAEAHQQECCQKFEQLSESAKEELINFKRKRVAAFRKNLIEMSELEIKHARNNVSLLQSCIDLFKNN
Sequence of UniProt Q9NUY8 (Q9NUY8 whole entry, looked up): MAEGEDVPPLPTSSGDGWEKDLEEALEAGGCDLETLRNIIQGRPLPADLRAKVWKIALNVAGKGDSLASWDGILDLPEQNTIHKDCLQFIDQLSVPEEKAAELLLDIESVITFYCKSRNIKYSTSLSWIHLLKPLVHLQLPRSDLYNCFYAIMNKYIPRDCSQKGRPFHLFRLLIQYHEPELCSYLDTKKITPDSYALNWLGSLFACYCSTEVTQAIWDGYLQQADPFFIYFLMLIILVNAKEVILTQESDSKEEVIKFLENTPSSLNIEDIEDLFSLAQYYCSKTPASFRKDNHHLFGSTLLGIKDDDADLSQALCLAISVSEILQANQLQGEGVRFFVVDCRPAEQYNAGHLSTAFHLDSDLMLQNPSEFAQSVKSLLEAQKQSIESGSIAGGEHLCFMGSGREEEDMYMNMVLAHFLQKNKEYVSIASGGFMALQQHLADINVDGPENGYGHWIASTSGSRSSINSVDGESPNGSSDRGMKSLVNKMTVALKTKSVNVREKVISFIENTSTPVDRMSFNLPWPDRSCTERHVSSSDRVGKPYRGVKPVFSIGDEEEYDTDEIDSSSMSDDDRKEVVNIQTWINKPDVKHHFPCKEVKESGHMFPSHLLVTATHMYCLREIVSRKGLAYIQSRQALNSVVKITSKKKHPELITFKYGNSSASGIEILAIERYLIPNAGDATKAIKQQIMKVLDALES
Sequence of UniProt Q9Y5J6 (Q9Y5J6 whole entry, looked up): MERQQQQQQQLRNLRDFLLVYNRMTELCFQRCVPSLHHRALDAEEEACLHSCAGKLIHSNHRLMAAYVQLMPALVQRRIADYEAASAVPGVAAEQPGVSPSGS

Row | Target | log2 fold change [1] | log2 fold change [2] | log2 fold change [3] | log2 fold change [4] | log2 fold change [5]
1 | SRSF3 (UniProt P84103) | 0.099 | -0.18 | -0.159 | 0.152 | 0.055
2 | STK38 (UniProt Q15208) | -0.08 | 0.045 | 0.055 | 0.028 | -0.034
3 | STK38L (UniProt Q9Y2H1) | -0.009 | 0.472 (active) | 0.162 | 0.07 | 0.224
4 | SSRP1 (UniProt Q08945) | -0.027 | 0.023 | 0.087 | -0.051 | -0.016
5 | SLC27A2 (UniProt O14975) | 0.038 | 0.036 | 0.141 | 0.011 | -0.027
6 | SLC25A36 (UniProt Q96CQ1) | 0.027 | -0.041 | -0.066 | 0.051 | -0.008
7 | SMAP (UniProt O00193) | -0.082 | 0.011 | 0.03 | -0.039 | 0.003
8 | SNX5 (UniProt Q9Y5X3) | -0.016 | 0.045 | 0.014 | 0.04 | -0.071
9 | TBRG4 (UniProt Q969Z0) | -0.106 | 0.022 | 0.077 | -0.049 | -0.017
10 | SRSF4 (UniProt Q08170) | 0.09 | -0.166 | -0.124 | 0.073 | 0.096
11 | TAX1BP1 (UniProt Q86VP1) | -0.008 | 0.09 | 0.042 | 0.029 | -0.007
12 | SPAG9 (UniProt O60271) | -0.033 | 0.002 | 0.071 | 0.024 | -0.006
13 | TBC1D23 (UniProt Q9NUY8) | -0.039 | 0.068 | 0.034 | -0.003 | -0.037
14 | SRRM2 (UniProt Q9UQ35) | -0.005 | -0.015 | 0 | 0.05 | 0.037
15 | TIMM21 (UniProt Q9BVV7) | -0.02 | 0.052 | 0.024 | 0.004 | -0.048
16 | SUPT5H (UniProt O00267) | -0.05 | 0.109 | 0.106 | 0.001 | -0.051
17 | TANK (UniProt Q92844) | -0.001 | -0.093 | -0.019 | 0.02 | 0.026
18 | TFAM (UniProt Q00059) | 0.062 | -0.046 | -0.018 | 0.108 | 0.009
19 | STK4 (UniProt Q13043) | -0.008 | 0.088 | 0.057 | 0.005 | -0.001
20 | SRCAP (UniProt Q6ZRS2) | 0.074 | 0.013 | 0.101 | -0.005 | -0.136
21 | SPTBN1 (UniProt Q01082) | -0.002 | -0.033 | 0.078 | 0.027 | 0.013
22 | SLC27A1 (UniProt Q6PCB7) | -0.02 | 0.161 | 0.293 | 0.11 | -0.029
23 | TIMM10B (UniProt Q9Y5J6) | -0.018 | 0.18 | 0.058 | 0.066 | -0.026
24 | SUCLG1 (UniProt P53597) | 0.004 | 0.073 | 0.042 | -0.021 | -0.041
25 | TLK2 isoform 2 (UniProt Q86UE8) | 0.006 | 0.021 | 0.041 | -0.007 | 0.051

From the supplement of paper PMC10849652
